Pf growth 48h: inhibits P. falciparum growth in the first generation, 48 h. P. falciparum luciferase growth in erythrocytes, 48 h. Potency, µM (titrated, usually from 28.7 µM), actives largely listed as inhibitors. actives 5.9% (n = 310,000). AID 504832
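A one-generation exposure of luciferase-tagged malaria parasites in RPMI 1640/Albumax erythrocyte culture, 37 C and 5% CO2. Inhibition is inferred from decreased luminescence after adding detection reagent.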
HCV inhibitor: HCV inhibition. AID 651820. actives 3.4% (n = 340,000). Potency, µM (doses to about 41.8 µM), usual class: inhibitors. Huh7.5.1 HCVcc-Cre infection, luciferase reporter, 44 h
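Antiviral activity was scored by luciferase reporter output from cells infected with HCVcc-Cre (~0.5 moi) in presence of compound, 44 h infection period, cells seeded 1,000/well 4 h prior.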
AMA1-RON2 inh: inhibitors of Plasmodium falciparum AMA1-RON2 interaction | actives 0.2% (n = 360,000) | Potency, µM (highest dose often 58.2 µM), hits mostly inhibitors | AlphaScreen AMA1-biotinylated RON2 peptide binding; also: nearly all actives have a fitted effect of over 45% in size
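AMA1 (3D7) with his tag at 25 nM final met compounds first, then biotinylated RON2 peptide at 25 nM; detection used donor plus acceptor beads, 10 µg/mL apiece, read by AlphaScreen after 30 min at room temperature.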
AmpC detergent: inhibitors of E. coli AmpC beta-lactamase with detergent. Potency, µM (titrated, usually from 114 µM), most hits filed as inhibitors. actives 0.041% (n = 370,000). P00811. AmpC hydrolysis of nitrocefin, absorbance 480 nm, 0.01% Triton; also: nearly all actives have a fitted effect of over 25% in size
Target sequence (P00811 whole entry, looked up): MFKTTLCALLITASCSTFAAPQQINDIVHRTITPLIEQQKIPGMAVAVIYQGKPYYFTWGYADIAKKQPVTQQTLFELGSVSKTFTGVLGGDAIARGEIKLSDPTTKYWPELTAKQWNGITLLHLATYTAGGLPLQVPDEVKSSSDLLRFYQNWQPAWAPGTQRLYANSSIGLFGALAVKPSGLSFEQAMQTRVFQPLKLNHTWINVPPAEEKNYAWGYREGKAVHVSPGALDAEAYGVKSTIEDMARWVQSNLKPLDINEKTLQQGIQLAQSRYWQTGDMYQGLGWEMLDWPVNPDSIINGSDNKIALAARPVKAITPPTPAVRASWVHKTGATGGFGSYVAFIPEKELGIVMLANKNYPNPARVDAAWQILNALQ
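20 mM phosphate pH 7.0 + 0.01% (detergent screen) or 0.0001% Triton X-100; 5.3 nM AmpC reagent; cpd preinc 15 min RT; nitrocefin (800 uM stock) to start; A480 q20 s × 4 min; Activity was normalised to no-enzyme and no-compound control wells.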
Pf growth 96h: inhibits malaria parasite growth, 96 h; P. falciparum luciferase reporter growth, 96 h; Potency, µM (doses to about 28.7 µM), hits mostly inhibitors; actives 6.9% (n = 320,000); AID 504834
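Plates of compound plus infected erythrocytes (2% hematocrit, 0.05% parasitemia final) incubate 96 hours, 37 C, 5% CO2. Detection reagent added; reduced luminescence from the parasites' luciferase reporter flags inhibition.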
AmpC inh no detg: AmpC beta-lactamase inhibition without detergent. AID 485341. P00811. AmpC nitrocefin hydrolysis, absorbance 480 nm, 0.0001% Triton. actives 0.52% (n = 330,000). Potency, µM (titrated, usually from 57.1 µM), most hits filed as inhibitors; also: nearly all actives have a fitted effect of over 20% in size
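AmpC (5.3 nM in the dispensed reagent) in 20 mM phosphate pH 7.0 with 0.01% (detergent screen) or 0.0001% Triton X-100 was preincubated with compounds for 15 min at room temperature. Nitrocefin was then added from an 800 uM solution, and hydrolysis was followed at 480 nm.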
Hits are given with their value; . = inactive; ? = inconclusive; / = no result shown; [ ] = dose if it differs, or a comment. Most compounds without a hit are left out; they make up all but 11% or so of the library. Calls follow the shape of the dose curve; as a rule, active = well fitted curve in the direction sought with a large enough effect; inconclusive = small, poorly fitted or top-dose-only effect, or another doubt; inactive = no such curve, though single readings can be large; an effect the other way counts as inactive or inconclusive.

SMILES	Pf growth 48h	HCV inhibitor	AMA1-RON2 inh	AmpC detergent	Pf growth 96h	AmpC inh no detg
Cc1ccc(S(=O)(=O)N2CCN(C(=S)NCC3CCCO3)CC2)cc1 (stereo unspecified)	3.7µM	.	.	.	3.3µM	.
O=C(OCc1cc(=O)n2nc(-c3cccs3)sc2n1)c1ccccc1Br	/	/	/	.	/	/
O=S(=O)(NCc1ccccc1)c1ccc2c(c1)OCCO2	.	.	.	?	.	.
CC(NC(=O)c1cc2ccccc2o1)c1cccs1 (stereo unspecified)	/	.	.	.	8.28µM	.
CCCCCn1c(=N)c(S(=O)(=O)c2ccccc2)cc2c(=O)n3ccccc3nc21	/	/	/	.	/	/
CCc1c(C)nc(SCc2nc(-c3ccccc3)no2)[nH]c1=O	/	/	/	.	/	/
Cn1nc(C(F)(F)F)c(C(=O)Nc2ccc(F)cc2F)c1Sc1cccc(C(F)(F)F)c1	9.3µM	.	.	.	8.3µM	.
O=C(COc1ccc(Cl)cc1Cl)N(C1CCCCC1)C1CCS(=O)(=O)C1 (stereo unspecified)	?	.	.	.	10µM	.
CN(Cc1ccccc1)C(=O)C1CCC(CNS(=O)(=O)c2ccc3c(c2)CCCC(=O)N3)CC1 (stereo unspecified)	/	/	/	.	/	/
Cc1c(Cl)cccc1NC(=S)NCc1ccc(Cl)cc1	/	.	.	/	/	/
Cc1ccc(/C=C/c2onc(C)c2S(=O)(=O)N2CCC(C(=O)N3CCN(c4cccc(C)c4)C(C)C3)CC2)cc1 (stereo unspecified)	/	/	/	.	/	/
CCN(CC)CCOCCOC(=O)C1(c2ccccc2)CCCC1	3µM	.	.	/	3.4µM	/
CC(NC(=O)c1ccc(OC2CCN(Cc3ccccn3)CC2)cc1)c1ccccc1 (stereo unspecified)	?	.	.	.	11.7µM	.
O=C(COc1ccc(Cl)cc1)Nc1ccc(N2CCN(C(=O)c3ccco3)CC2)cc1	?	10µM	.	.	11.7µM	.
CCOC(=O)N1CCN(CC(O)COc2ccccc2C(C)(C)C)CC1 (stereo unspecified)	.	.	.	?	.	.
COCCn1nnnc1C(c1cc2c(C)cc(C)cc2[nH]c1=O)N1CCCCCC1 (stereo unspecified)	12µM	.	.	.	.	.
Cc1ccc(CCSc2ccc(C(C)C)cc2)cn1	.	.	.	.	12µM	.
CC(C)CC(COCc1ccc(Cl)cc1)N1CCN(C(=O)c2ccc(Cl)cc2Cl)CCC1=O (stereo unspecified)	10µM	?	.	.	?	.
Cc1cc(NCCCn2ccnc2)n2nc(C)c(-c3ccc(Cl)cc3)c2n1	/	10µM	.	.	.	.
Cc1cc(-c2ccc(S(=O)(=O)Nc3cccc(C)c3C)s2)on1	/	/	/	.	/	/
Cc1ccc(CCNS(=O)(=O)c2ccc3c(c2)CC(C)N3C(=O)C2CCC2)cc1 (stereo unspecified)	/	/	/	.	/	/
Cn1nc(C(F)(F)F)c(C(=O)Nc2ccc(F)cc2F)c1Sc1cccc(Cl)c1	?	.	.	.	?	.
O=C(c1ccc(OC2CCN(Cc3ccccn3)CC2)cc1)N1CCC[C@H]1CO	.	.	.	.	3.7µM	.
CCCN(C(=O)CCc1nc(-c2ccc(OC)cc2)no1)c1ccccc1F	/	/	/	.	/	/
CCOc1ccc(-c2cc(C(=O)NCCCn3ccnc3)c3ccccc3n2)cc1	?	.	.	.	.	.
SMILES	Pf growth 48h	HCV inhibitor	AMA1-RON2 inh	AmpC detergent	Pf growth 96h	AmpC inh no detg
COc1cccc(C(=O)NCC(c2ccco2)N2CCc3ccccc3C2)c1 (stereo unspecified)	?	.	.	.	.	.
O=C(Cn1c(=O)c2cc(Cl)ccc2n2nncc12)Nc1ccccc1	/	/	/	.	/	/
CCN(c1ccccc1)S(=O)(=O)c1ccc(OC)c(NC(=O)C2CCC2)c1	/	.	.	/	/	.
COc1cccc(-n2cc(C(=O)Nc3cc(C)c(Cl)cc3OC)c3ccccc3c2=O)c1	/	/	/	.	/	/
CC(C)n1c(SCC(=O)Nc2ccccc2)nc2c1c(=O)[nH]c(=O)n2C	?	.	.	.	13µM	.
Cc1cc(N2CCC(C(=O)Nc3ccc(Cl)cc3)CC2)n2nc(C)c(-c3ccc(Cl)cc3)c2n1	/	/	/	.	/	/
COc1ccc(NC(=O)C(C)(C)Oc2ccc(Cl)cc2)cn1	.	.	.[11.6 µM]	.	.	.
O=C(NC1CCCC1)c1ccc2c(c1)N(Cc1ccccc1)CCS2	?	?	.	.	10µM	.
O=C(c1ccco1)N1CCN(c2ncnc3c2nnn3Cc2ccccc2Cl)CC1	12µM	?	.	.	.	.
NS(=O)(=O)c1ccc(Nc2nc(-c3ccc(O)cc3)cs2)cc1	.	?	.	.	.	.
CC(C)C(=O)NC(Nc1ccccc1F)C(Cl)(Cl)Cl (stereo unspecified)	.	.	.	.	.	.
Oc1cc(-c2ccccc2)c2ccccc2c1	?	?	.	.	12µM	.
O=C(CSc1ncccc1C(=O)Oc1ccccc1Cl)Nc1ccc(C(F)(F)F)cc1Cl	/	/	/	.	/	/
COc1ccc(-c2nc(CSCC(=O)N3CCN(c4ccc(F)cc4)CC3)c(C)o2)cc1	/	/	/	.	/	/
CCC(O)(CC)C(=O)NN(C(=O)CCl)c1ccccc1	?	.	.	.	5.2µM	.
CC(C)CN(CCCNC(=O)CN1C(=O)COc2ccc(S(=O)(=O)N3CCCC3)cc21)CC(C)C	12µM	.	.	.	?	.
COc1ccc(-c2cc(-c3ccc(C)cc3)nc3c2COc2ccccc2-3)cc1	/	/	/	.	/	/
O=C(NCC(c1ccco1)S(=O)(=O)c1cccs1)c1ccccc1F (stereo unspecified)	/	/	/	.	/	/
COc1ccc(CCNC(=O)C(=O)NCC2OCCCN2S(=O)(=O)c2cc(C)ccc2C)cc1 (stereo unspecified)	?	?	.	.	13.1µM	.
Cc1cccc(NC(=O)c2ccc(Cl)c(S(=O)(=O)N3CCc4ccccc43)c2)n1	12µM	?	.	.	12µM	.
Cc1c(C(c2ccc(O)cc2)c2c(C)n(C)n(-c3ccccc3)c2=O)c(=O)n(-c2ccccc2)n1C	.	.	.	.	.	.
Cc1nn(-c2ccccc2)c2c1C1(C(=O)N3c4c(cccc41)C(C)CC3(C)C)C(C#N)=C(N)O2 (stereo unspecified)	?	.	.	.	/	.
Cc1cc(Cl)ccc1OCC(=O)Nc1ccncc1	.	13µM	.	.	?	.
CCOc1ccc(CCNC(=O)Cn2c(=O)oc3ccccc32)cc1OCC	8.3µM	.	.	.	/	.
COC(=O)NC(NC(=S)Nc1ccc([N+](=O)[O-])cc1)C(Cl)(Cl)Cl (stereo unspecified)	12µM	?	.	.	.	.
CC(=O)Nc1cccc(NC(=O)CSc2nn3c(=O)c(C)nnc3s2)c1	9.3µM	.	.	.	5.2µM	.
Cc1ccc(C2C(=O)c3ccccc3C2=O)cc1	.	.	.	.	.	.
O=C(C1=C[C@@H](c2coc3ccccc3c2=O)C[C@@H](OCCCCO)O1)N1CCN(Cc2ccc3c(c2)OCO3)CC1	?	.	.	.	3.3µM	.
